The structures appear in SMILES notation. This is part of a sample that, as a whole, favours compounds with a hit. Of some 83,000 tested, about 20% had one in any assay.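 Single-dose data. Exposure time 48 hours. Values below 10 considered active.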 Values without a mark were called inactive. Active and inactive are the calls of the source.

Test systems include HCT-15 colon; HT29 colon; SNB-75 CNS; SNB-19 CNS; U251 CNS; PC-3 prostate; SK-MEL-5 melanoma; LOX IMVI melanoma; SK-MEL-2 melanoma; EKVX NSCLC; SN12C renal; UO-31 renal; TK-10 renal; ACHN renal; CAKI-1 renal; CCRF-CEM leukemia; UACC-62 melanoma; SK-MEL-28 melanoma; A498 renal; HL-60(TB) leukemia.
Assay in all cases: NCI-60 one-dose screen, 48 h (100 = growth as untreated, 0 = no growth, -100 = all killed)
Holding throughout (settings): 10 µM unless noted

On to `COc1cc(-c2ccc(N)c(OC)c2)ccc1N`, for which the growth in the experiment with HCT-15 colon was 110%; in the experiment with HT29 colon, 97.5%; in the experiment with SNB-75 CNS, 76.9%; in the experiment on SNB-19 CNS, 102%; with U251 CNS, 99.2%; with PC-3 prostate, 105%. Further, the growth with SK-MEL-5 melanoma is 105%; in the experiment with LOX IMVI melanoma, 88.9%; with SK-MEL-2 melanoma, 118%; in the experiment on EKVX NSCLC it was 96%; in the experiment with SN12C renal, 104%; in the experiment on UO-31 renal it was 93.6%. The growth was 107% in the experiment on TK-10 renal, 100% with ACHN renal, 92.5% with CAKI-1 renal and 113% in the experiment on CCRF-CEM leukemia.

As to `Cc1cc(C(C)(C)C)ccc1O`, the growth in the experiment with HCT-15 colon was 109%; in the experiment on HT29 colon, 106%; with SNB-75 CNS it was 102%; with SNB-19 CNS it was 111%; in the experiment on U251 CNS it was 94.2%; in the experiment with PC-3 prostate it was 93.6%. Besides, the growth in the experiment on UACC-62 melanoma is 109%; with LOX IMVI melanoma, 94.9%; in the experiment with SK-MEL-28 melanoma it was 110%; in the experiment with SK-MEL-2 melanoma, 110%; in the experiment on EKVX NSCLC it was 112%; with SN12C renal, 114%. For the same molecule, the growth in the experiment on UO-31 renal was 86.9%; with TK-10 renal it was 108%; with ACHN renal, 112%; in the experiment on CAKI-1 renal, 101%; in the experiment with A498 renal it was 96%; in the experiment on HL-60(TB) leukemia, 96.9%. The growth in the experiment on CCRF-CEM leukemia is 106%.

Turning to `CC1=CC(=Nc2ccc(N(CCCl)CCCl)cc2)C=C(C)C1=O`, the growth in the experiment on HCT-15 colon is 8.95% (active); in the experiment with HT29 colon, 11.1%; in the experiment with SNB-75 CNS, 25.3%; with U251 CNS, 17.9%; in the experiment with PC-3 prostate it was 41.6%; in the experiment with SK-MEL-5 melanoma it was 22.8%. The growth was 6.59% (active) in the experiment on UACC-62 melanoma; 16.9% in the experiment with LOX IMVI melanoma; 26.3% with SK-MEL-28 melanoma; -8.46% (active) in the experiment with SK-MEL-2 melanoma; 70.6% with EKVX NSCLC; 20.4% in the experiment with SN12C renal. Also, the growth in the experiment with UO-31 renal was -13.7% (active); in the experiment with TK-10 renal it was 9.98% (active); in the experiment with ACHN renal, -1.94% (active); in the experiment with CAKI-1 renal, -44.9% (active); in the experiment on A498 renal, 69.8%; in the experiment on HL-60(TB) leukemia, -7.43% (active). Further, in the experiment with CCRF-CEM leukemia, the growth was -6.58% (active).

As to `Cn1cc(-c2csc(-c3cn(CCCCN4CCOCC4)c4ccc(F)cc34)n2)c2cccnc21`, the growth in the experiment with HCT-15 colon was 61.7%; with HT29 colon, -64% (active); in the experiment on SNB-75 CNS it was 61.9%; in the experiment with U251 CNS, 67.3%; with PC-3 prostate, 49.3%; in the experiment with SK-MEL-5 melanoma, 48.1%. In addition, the growth in the experiment with UACC-62 melanoma was 22.8%; in the experiment with LOX IMVI melanoma, 67.6%; in the experiment on SK-MEL-28 melanoma it was -87.1% (active); in the experiment on SK-MEL-2 melanoma, 78.7%; with EKVX NSCLC, 72.7%; in the experiment on SN12C renal, 72.2%. The growth in the experiment on UO-31 renal was 44.4%; in the experiment on TK-10 renal, 75.4%; with ACHN renal, 86.3%; in the experiment with CAKI-1 renal it was 76.1%; in the experiment on A498 renal, 46.7%; in the experiment on HL-60(TB) leukemia, 76.2%. Besides, the growth with CCRF-CEM leukemia is -59.6% (active).

`COC(=O)C1=CO[C@@H](C)[C@@H]2CN3CCc4c([nH]c5cc(OC)ccc45)[C@@H]3C[C@H]12`: the growth in the experiment on HCT-15 colon is 97.6%; with HT29 colon, 103%; with SNB-75 CNS it was 76.9%; in the experiment on SNB-19 CNS, 95.2%; with U251 CNS it was 103%; in the experiment with PC-3 prostate, 93.9%. In addition, the growth in the experiment with SK-MEL-5 melanoma is 98.2%; in the experiment on UACC-62 melanoma, 78.3%; in the experiment with LOX IMVI melanoma, 94.6%; in the experiment on SK-MEL-2 melanoma, 100%; in the experiment on EKVX NSCLC, 97.5%; in the experiment with SN12C renal, 87.8%. The growth was 101% in the experiment with TK-10 renal; 94.8% with ACHN renal; 89.8% with CAKI-1 renal; 68.6% in the experiment on A498 renal; 87.1% in the experiment with HL-60(TB) leukemia; 106% in the experiment with CCRF-CEM leukemia.

As to `COc1cc2c(cc1OC)[C@@H]1C(=O)c3ccc4c(c3O[C@@H]1CO2)C[C@H](C(C)C)O4`, the growth is 79.1% with HCT-15 colon; 83.1% in the experiment on HT29 colon; 90.1% in the experiment with SNB-75 CNS; 57.8% with U251 CNS; 9.13% (active) in the experiment on PC-3 prostate; 17.9% in the experiment with SK-MEL-5 melanoma. The growth in the experiment on UACC-62 melanoma is 66.7%; with LOX IMVI melanoma, 53%; with SK-MEL-28 melanoma, 98.5%; in the experiment on SK-MEL-2 melanoma it was 91%; in the experiment on EKVX NSCLC it was 26.7%; with SN12C renal, 86.9%. Also, the growth is 46.1% with UO-31 renal; 70.3% with TK-10 renal; 59.3% in the experiment with ACHN renal; 45.1% in the experiment with CAKI-1 renal; 86.8% in the experiment with A498 renal.

As to `CCN(CC)CCn1c(=O)n(C)c2ccccc21`, the growth in the experiment with HCT-15 colon is 114%; in the experiment with HT29 colon, 112%; with SNB-75 CNS it was 97%; in the experiment on SNB-19 CNS, 113%; in the experiment with U251 CNS, 96.3%; in the experiment on PC-3 prostate, 96.8%. The growth with UACC-62 melanoma is 109%; with LOX IMVI melanoma it was 98.4%; in the experiment with SK-MEL-28 melanoma, 114%; in the experiment on SK-MEL-2 melanoma it was 109%; in the experiment with EKVX NSCLC, 114%; with SN12C renal it was 108%. Also, the growth with UO-31 renal was 92.5%; in the experiment with TK-10 renal it was 111%; with ACHN renal it was 114%; in the experiment on CAKI-1 renal it was 102%; with A498 renal, 104%; with HL-60(TB) leukemia, 107%.

Take `CC[C@H](CC[C@@H](C)[C@H]1CC[C@H]2[C@@H]3CC[C@H]4C[C@]5(CC[C@]4(C)[C@H]3CC[C@]12C)OO[C@](C)(C(F)(F)F)O5)C(C)C`: the growth in the experiment on HCT-15 colon is 97%; in the experiment with HT29 colon, 102%; in the experiment with SNB-75 CNS it was 66.7%; in the experiment on U251 CNS it was 100%; with PC-3 prostate, 94.2%; with SK-MEL-5 melanoma, 99.4%. For the same molecule, the growth in the experiment on UACC-62 melanoma is 83.2%; in the experiment on LOX IMVI melanoma it was 92.9%; in the experiment on SK-MEL-28 melanoma it was 89.9%; in the experiment on SK-MEL-2 melanoma, 101%; with EKVX NSCLC, 96.2%; in the experiment on SN12C renal, 81.2%. In addition, the growth was 78.8% in the experiment on UO-31 renal; 109% in the experiment with TK-10 renal; 98.7% in the experiment on ACHN renal; 81.7% with CAKI-1 renal; 97.3% with A498 renal; 100% with CCRF-CEM leukemia.

The values are drawn from PubChem BioAssay (NCI).
